Data on 25 compounds can be found in PubChem BioAssay (NCATS).

For experiment [1], the target named is Rap guanine nucleotide exchange factor 3 (Homo sapiens) (UniProt O95398). Nature of the experiment: Confirmatory qHTS for antagonist of cAMP-regulated guanine nucleotide exchange factor 3 (EPAC1) (AID 1645880). Note: nearly all actives have a fitted effect of over 55% in size. Note: potency is the fitted concentration of half-maximal effect. A digest of the protocol:
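Released BODIPY-GDP fluoresces less than Rap1-bound BODIPY-GDP; the signal is followed at 480/540 nm at 5-min intervals over 30 min, after 5 min at room temperature. Reactions contain 100 nM EPAC1, 250 nM RAP1B-BODIPY-GDP and 50 uM GDP; results are normalized to ATA and DMSO.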

Experiment [2] shares this target. Nature of the experiment: Confirmatory qHTS for agonist of cAMP-regulated guanine nucleotide exchange factor 3 (EPAC1) (AID 1645881).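 Note: EPAC1 catalysed release of BODIPY-GDP from Rap1B seen as fluorescence loss; 100% = effect of cAMP agonist control; nearly all actives have a fitted effect of over 75% in size.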 Background: qHTS replaces the single test concentration by a dilution series.
The target in experiment [3] is Rap guanine nucleotide exchange factor 4 (Homo sapiens) (UniProt Q8WZA2). The experiment is described as follows: Confirmatory qHTS for agonist of cAMP-regulated guanine nucleotide exchange factor 4 (EPAC2) (AID 1645884).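 Note: nucleotide exchange releases bodipy-GDP from Rap1 and this lowers its fluorescence; % is set by controls: 0 for no effect and ±100 for the full control effect; nearly all actives have a fitted effect of over 65% in size.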
Chain of Rap guanine nucleotide exchange factor 4 (Homo sapiens) (Q8WZA2 whole entry, looked up): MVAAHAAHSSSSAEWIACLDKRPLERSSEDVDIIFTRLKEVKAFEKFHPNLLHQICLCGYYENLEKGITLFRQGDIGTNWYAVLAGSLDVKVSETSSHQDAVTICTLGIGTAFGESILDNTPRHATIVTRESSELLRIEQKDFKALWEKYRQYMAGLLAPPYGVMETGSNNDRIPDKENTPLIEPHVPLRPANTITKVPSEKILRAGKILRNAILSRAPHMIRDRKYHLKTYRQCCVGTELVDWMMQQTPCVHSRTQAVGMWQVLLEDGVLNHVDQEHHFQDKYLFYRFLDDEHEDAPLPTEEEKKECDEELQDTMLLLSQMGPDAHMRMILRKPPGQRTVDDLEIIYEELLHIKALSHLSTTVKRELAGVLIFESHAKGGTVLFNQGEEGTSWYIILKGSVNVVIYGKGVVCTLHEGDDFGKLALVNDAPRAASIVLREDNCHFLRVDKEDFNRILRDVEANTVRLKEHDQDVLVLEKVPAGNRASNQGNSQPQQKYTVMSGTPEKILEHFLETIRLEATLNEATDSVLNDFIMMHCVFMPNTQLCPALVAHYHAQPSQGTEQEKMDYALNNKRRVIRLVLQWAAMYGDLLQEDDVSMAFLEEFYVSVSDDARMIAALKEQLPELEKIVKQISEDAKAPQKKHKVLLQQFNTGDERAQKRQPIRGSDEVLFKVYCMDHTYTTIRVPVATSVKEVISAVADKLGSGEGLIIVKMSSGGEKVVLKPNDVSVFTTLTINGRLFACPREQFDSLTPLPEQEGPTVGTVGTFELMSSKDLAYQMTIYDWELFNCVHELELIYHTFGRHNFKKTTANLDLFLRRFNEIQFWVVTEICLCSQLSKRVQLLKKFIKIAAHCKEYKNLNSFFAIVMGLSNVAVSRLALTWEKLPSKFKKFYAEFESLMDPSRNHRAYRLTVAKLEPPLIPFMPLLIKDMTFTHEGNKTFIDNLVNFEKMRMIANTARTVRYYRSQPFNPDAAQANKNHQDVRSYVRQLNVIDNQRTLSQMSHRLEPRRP
The target is the same in experiment [4]. The experiment is described as follows: Confirmatory qHTS for antagonist of cAMP-regulated guanine nucleotide exchange factor 4 (EPAC2) (AID 1645885). For activity change, negative = inhibition: % is set by controls: 0 for no effect and ±100 for the full control effect. Note: nearly all actives have a fitted effect of over 25% in size. Note: potency is the fitted concentration of half-maximal effect.
Experiment [5] addresses Rap guanine nucleotide exchange factor 3 (Homo sapiens) (UniProt O95398). The experiment is described as follows: Counterscreen qHTS for antagonist of cAMP-regulated guanine nucleotide exchange factor 3 (EPAC1) (AID 1645888). Note: % of control where 0% means no effect. The procedure, abridged: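 Measured: fluorescence of BODIPY-GDP bound to Rap1B, which falls as exchange proceeds. Conditions include 50 uM competing GDP, 5 and 30 min reads, and a later cAMP challenge for antagonist detection.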
(Counterscreens check selectivity or assay interference.)

Results filed as inconclusive are left out. Unmarked numbers belong to inactive results. Calls of active or inactive are those of the source. Calls come from the whole dose curve; as a rule, active = well fitted curve in the direction sought with a large enough effect; inconclusive = small, poorly fitted or top-dose-only effect, or another doubt; inactive = no such curve, though single readings can be large; an effect the other way counts as inactive or inconclusive.

Chain of Rap guanine nucleotide exchange factor 3 (Homo sapiens) (O95398 whole entry, looked up): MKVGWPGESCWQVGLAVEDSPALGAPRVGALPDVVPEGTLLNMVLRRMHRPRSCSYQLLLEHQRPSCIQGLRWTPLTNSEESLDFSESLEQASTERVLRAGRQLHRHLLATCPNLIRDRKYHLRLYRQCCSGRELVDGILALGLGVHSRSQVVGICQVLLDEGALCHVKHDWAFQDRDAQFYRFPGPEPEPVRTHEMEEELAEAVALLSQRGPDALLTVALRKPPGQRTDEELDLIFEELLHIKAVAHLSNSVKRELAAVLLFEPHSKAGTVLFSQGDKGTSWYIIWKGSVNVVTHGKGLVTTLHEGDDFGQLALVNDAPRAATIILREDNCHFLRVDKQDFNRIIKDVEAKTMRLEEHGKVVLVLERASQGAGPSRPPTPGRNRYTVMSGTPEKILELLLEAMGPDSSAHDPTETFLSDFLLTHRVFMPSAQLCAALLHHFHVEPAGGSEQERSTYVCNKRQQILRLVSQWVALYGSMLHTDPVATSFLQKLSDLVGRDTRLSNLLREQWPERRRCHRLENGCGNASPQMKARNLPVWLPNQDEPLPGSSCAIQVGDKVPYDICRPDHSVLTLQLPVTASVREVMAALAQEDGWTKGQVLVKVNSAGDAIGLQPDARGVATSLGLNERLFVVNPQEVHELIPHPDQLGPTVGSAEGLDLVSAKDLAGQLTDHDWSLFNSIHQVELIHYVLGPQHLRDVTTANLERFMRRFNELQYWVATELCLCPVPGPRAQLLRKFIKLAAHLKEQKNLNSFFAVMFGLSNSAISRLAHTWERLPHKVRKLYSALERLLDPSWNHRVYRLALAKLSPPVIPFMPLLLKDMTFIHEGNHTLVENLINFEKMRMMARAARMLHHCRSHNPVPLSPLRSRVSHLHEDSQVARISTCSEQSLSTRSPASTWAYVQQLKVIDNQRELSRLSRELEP

`O=C(Nc1nc(-c2ccccc2)cs1)c1ccccc1NS(=O)(=O)c1ccc(F)cc1`: the Potency in experiment [1] and in experiment [4] was 19 µM (active) each time. Further, the Potency result in experiment [2], in experiment [3] and in experiment [5] was “inactive” each time.

In the case of `CC(=O)C[C@H]1SC[C@@H](C(C)C)N1S(=O)(=O)c1ccc(C)cc1`, the Potency entry in experiment [1], in experiment [2], in experiment [3], in experiment [4] and in experiment [5] was “inactive” in each case.

In the case of `Cc1[nH][nH]c(=O)c1C(c1c(C)[nH][nH]c1=O)c1cn(Cc2ccccc2Cl)c2ccccc12`, the Potency in experiment [1] is 75.7 µM (active). Moreover, the Potency entry in experiment [2], in experiment [3], in experiment [4] and in experiment [5] was “inactive” throughout.

Turning to `CCCCCC(=O)Nc1ccc(C2C(=O)c3ccccc3C2=O)cc1`, the Potency entry in experiment [1], in experiment [2], in experiment [3], in experiment [4] and in experiment [5] was “inactive” each time.

With `O=C(NCC(c1ccco1)N1CCN(c2ccccc2F)CC1)c1cccs1` (stereo not given), the Potency entry in experiment [1], in experiment [2] and in experiment [4] was “inactive” in each case. The activation in experiment [3] was 5.11% [at 17.1 µM, percent relative to cAMP agonist control]. Besides, in experiment [5], the activity change, negative = inhibition is 6.53% [at 30.8 µM].

For the compound `CCc1ccc(/C=C2/SC(=S)N(CCCC(=O)Nc3ccccc3C(=O)O)C2=O)cc1`, the Potency in experiment [1] is 75.7 µM (active). The Potency result in experiment [2], in experiment [3], in experiment [4] and in experiment [5] was “inactive” each time.

Consider `CC(C)[C@H](NC(=O)NCCc1ccc(F)cc1)C(=O)O`, for which the Potency result in experiment [1], in experiment [2] and in experiment [4] was “inactive” throughout. Further, the activation in experiment [3] is 8.32% [at 17.1 µM, percent relative to cAMP agonist control]. Also, the activity change, negative = inhibition in experiment [5] is -8.58% [at 30.8 µM].

`CC1=NOC(=O)/C1=C\c1ccc(-c2cc(Cl)ccc2Cl)o1`: the values for the Potency in experiment [1] and in experiment [4] were 23.9 µM (active) and 75.7 µM (active), respectively. For the same compound, the Potency entry in experiment [2], in experiment [3] and in experiment [5] was “inactive” throughout.

Take `CCOC(=O)c1ccccc1-c1csc(NS(=O)(=O)c2ccc(Cl)cc2)n1`: the Potency in experiment [1] is 31.6 µM (active). Moreover, the Potency entry in experiment [2] and in experiment [4] was “inactive” throughout. Further, the activation in experiment [3] was 4% [at 17.1 µM, percent relative to cAMP agonist control]. The activity change, negative = inhibition in experiment [5] was -28.7% [at 30.8 µM].

As to `COc1ccc(-n2c(SCC(=O)Nc3nccs3)nc3c(c2=O)SC(C)C3)cc1` (stereo not given), the Potency result in experiment [1], in experiment [2], in experiment [3], in experiment [4] and in experiment [5] was “inactive” in each case.

On to `COc1ccc(NC(=O)c2c(-c3ccccc3)c(-c3ccccc3)nn(C)c2=O)cc1OC`, for which the Potency entry in experiment [1], in experiment [2], in experiment [3], in experiment [4] and in experiment [5] was “inactive” in each case.

For the compound `COc1ccc(C(=O)c2ccc(OC)c(OC)c2OC)cc1`, the Potency entry in experiment [1], in experiment [2], in experiment [3] and in experiment [5] was “inactive” in each case. Moreover, the Potency in experiment [4] was 7.57 µM (active).

As to `COc1ccc2cc3[n+](cc2c1O)CCc1cc2c(cc1-3)OCO2`, in experiment [1], the Potency was 19 µM (active). Moreover, the Potency entry in experiment [2], in experiment [3], in experiment [4] and in experiment [5] was “inactive” in each case.

Regarding `O=C(N/N=C/c1c(O)n(-c2ccccc2Cl)c(=O)c2ccccc12)c1cccnc1`, in experiment [1], the Potency was 3.38 µM (active). Moreover, the Potency entry in experiment [2], in experiment [3], in experiment [4] and in experiment [5] was “inactive” throughout.

With `COc1cccc(NC(=O)c2csc3c2CCCC3)c1`, the Potency entry in experiment [1], in experiment [2] and in experiment [4] was “inactive” in each case. Moreover, the activation in experiment [3] is 8.66% [at 17.1 µM, percent relative to cAMP agonist control]. The activity change, negative = inhibition in experiment [5] is -28.5% [at 30.8 µM].

As for `CC1(C(=O)NS(=O)(=O)c2ccc(Cl)s2)CCN1C(=O)C1(c2ccc(Cl)cc2)CC1` (stereo not given), in experiment [1], the Potency is 14.1 µM (active). The Potency entry in experiment [2] and in experiment [4] was “inactive” throughout. In experiment [3], the activation was 0% [at 17.1 µM, percent relative to cAMP agonist control]. Further, the activity change, negative = inhibition in experiment [5] was -17.9% [at 30.8 µM].

Take `Cc1ccc(-c2sc(-c3ccccc3)nc2CC(=O)Nc2ccccc2F)cc1`: the Potency result in experiment [1], in experiment [2], in experiment [3], in experiment [4] and in experiment [5] was “inactive” each time.

Turning to `CC(CCc1ccccc1)NC(=O)C1CCN(C(=O)c2sccc2-n2cccc2)CC1` (stereo not given), the Potency result in experiment [1], in experiment [2], in experiment [3], in experiment [4] and in experiment [5] was “inactive” throughout.

Regarding `COc1cc2cc(CNc3ccc(C)cc3)c(=O)n(CC(=O)Nc3ccc(F)cc3F)c2cc1OC`, the Potency result in experiment [1], in experiment [2], in experiment [3], in experiment [4] and in experiment [5] was “inactive” each time.

Turning to `CCOc1ccc(CN2C(=O)c3ccccc3Sc3ccc(C(=O)NCc4ccc5c(c4)OCO5)cc32)cc1`, the Potency result in experiment [1], in experiment [2], in experiment [3] and in experiment [5] was “inactive” each time. In addition, in experiment [4], the outcome is “inactive [at 12.7 µM]”.

For `COc1ccccc1C(=O)Nc1ccccc1C(=O)OCc1cc(=O)n2c(C)csc2n1`, the Potency entry in experiment [1], in experiment [2], in experiment [3], in experiment [4] and in experiment [5] was “inactive” throughout.

In the case of `CCc1ccccc1NC(=O)c1cc2sc(Cl)cc2n1CC`, the Potency entry in experiment [1], in experiment [2], in experiment [3], in experiment [4] and in experiment [5] was “inactive” throughout.

Regarding `CC(C)CN(C(=O)CC1OC(=O)c2ccccc21)c1c(N)n(Cc2ccccc2)c(=O)[nH]c1=O` (stereo not given), the Potency entry in experiment [1], in experiment [2], in experiment [3], in experiment [4] and in experiment [5] was “inactive” in each case.

On to `Cc1ccc2oc(=O)c3cnn(CC(=O)NCCCOC(C)C)c3c2c1`, for which the Potency entry in experiment [1], in experiment [2], in experiment [3], in experiment [4] and in experiment [5] was “inactive” in each case.

`CCOc1cc(S(=O)(=O)N(CC)CC)ccc1Cl`: the Potency entry in experiment [1], in experiment [2] and in experiment [4] was “inactive” each time. In addition, the activation in experiment [3] was 7.51% [at 17.1 µM, percent relative to cAMP agonist control]. In addition, in experiment [5], the activity change, negative = inhibition is -20.8% [at 30.8 µM].
